# In all, about 310,000 compounds went through this assay and about 14,000 (4.5%) showed an effect of 50% or more. The effect is printed as a negative number. The full list was thinned out, with strong results kept by preference.
# Target: human ether-à-go-go-related gene (hERG) potassium channel (human, UniProt Q12809)
# Test: primary screen, population patch clamp on CHO cells stably expressing hERG; higher = less effect of the substance
# Protocol: Briefly, Chinese hamster ovary (CHO) cells stably expressing the hERG channel were dislodged from tissue culture flasks and dispensed into PPC plates. […] During the recording, background leak currents were estimated by a 100 ms step to -80 mV from an initial holding potential of -70 mV and subtracted from the subsequent current measurement. The campaign was conducted in two phases using slight differences in recording protocol. In the first phase, the initial voltage pulse used a 100 ms step to -30 mV from a holding potential of -70 mV, a 2 s conditioning step to +25 mV, and a 2 s test step to -30 mV. During the second phase of the screen, the potential during the conditioning step was raised to +45 mV. In both phases of the campaign, a secondary voltage pulse was applied using the same parameters as the second phase initial pulse. The initial and secondary pulses were applied in the absence of compound, and upon application of 1 μM and 10 μM test concentrations. […]
# 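Note: peak tail current of the secondary pulse compared with the same well before compound.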
# Sequence of human ether-à-go-go-related gene (hERG) potassium channel (Q12809 whole entry, looked up): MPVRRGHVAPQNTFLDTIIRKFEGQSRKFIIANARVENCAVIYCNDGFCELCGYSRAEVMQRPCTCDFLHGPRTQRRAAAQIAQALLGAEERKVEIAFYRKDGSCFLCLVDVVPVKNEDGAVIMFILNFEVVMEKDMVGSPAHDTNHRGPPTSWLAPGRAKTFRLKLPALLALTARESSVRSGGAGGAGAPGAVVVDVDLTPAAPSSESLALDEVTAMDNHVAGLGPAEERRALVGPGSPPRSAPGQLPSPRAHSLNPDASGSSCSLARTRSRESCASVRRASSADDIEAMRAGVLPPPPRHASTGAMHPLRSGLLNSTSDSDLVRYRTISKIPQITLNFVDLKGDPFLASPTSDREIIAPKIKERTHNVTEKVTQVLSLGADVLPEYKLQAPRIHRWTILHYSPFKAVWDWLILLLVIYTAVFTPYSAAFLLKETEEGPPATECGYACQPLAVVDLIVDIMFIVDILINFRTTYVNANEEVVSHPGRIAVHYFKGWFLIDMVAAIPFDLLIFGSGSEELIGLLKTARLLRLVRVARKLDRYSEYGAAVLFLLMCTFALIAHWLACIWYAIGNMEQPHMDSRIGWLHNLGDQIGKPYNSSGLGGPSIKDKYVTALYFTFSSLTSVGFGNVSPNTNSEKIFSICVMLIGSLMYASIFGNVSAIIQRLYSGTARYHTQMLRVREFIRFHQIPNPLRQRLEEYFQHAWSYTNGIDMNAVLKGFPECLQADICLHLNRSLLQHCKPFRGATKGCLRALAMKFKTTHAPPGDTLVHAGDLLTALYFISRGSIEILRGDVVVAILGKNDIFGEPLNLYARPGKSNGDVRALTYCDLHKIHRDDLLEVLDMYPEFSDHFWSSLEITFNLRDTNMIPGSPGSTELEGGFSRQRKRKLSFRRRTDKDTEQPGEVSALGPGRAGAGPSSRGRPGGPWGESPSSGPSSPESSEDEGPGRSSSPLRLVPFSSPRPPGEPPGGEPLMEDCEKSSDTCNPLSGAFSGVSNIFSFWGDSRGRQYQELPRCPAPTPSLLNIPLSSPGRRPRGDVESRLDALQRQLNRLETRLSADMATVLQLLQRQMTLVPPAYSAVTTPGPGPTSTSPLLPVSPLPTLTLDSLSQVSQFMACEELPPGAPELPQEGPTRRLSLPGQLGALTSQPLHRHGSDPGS
row,SMILES,"hERG current change (%, negative = inhibition) at 10uM [%]"
1,CS(=O)(=O)c1ccc(-c2cccc(NC(=O)c3ccc(Br)o3)c2)nn1,3.74
2,c1coc(CNCCCN2CCOCC2)c1,-0.128
3,CCOC(=O)C1(CCCc2ccccc2)CCN(C(=O)CCCn2cncn2)CC1,-44.1
4,O=C(NCc1ccccc1Cl)c1ccc2c(=O)n(CCCN3CCCC3=O)c(=S)[nH]c2c1,-8.83
5,Cc1ccc(C)c(Cn2c3ccccc3c3cnn(CC(=O)NCCN4CCOCC4)c(=O)c32)c1,-45
6,CCOc1ccc2nc(NS(=O)(=O)c3cccs3)sc2c1,20.8
7,COc1ccc(OCCCN2CCCCCC2)cc1.O=C(O)C(=O)O,-19.3
8,CCOC(=O)c1[nH]c(C)c(C(=O)N2CCN(c3ccccc3)CC2)c1C,-13.2
9,CC(CC(=O)Nc1cc(S(=O)(=O)N2CCOCC2)ccc1OCC(F)(F)F)c1ccccc1 (stereo not shown),-50.2
10,Cc1cc(C)c(C#N)c(N2CCN(C(=O)C3COc4ccccc4O3)CC2)n1 (stereo not shown),-75.4
11,Cc1ccc(S(=O)(=O)N2CCC(C(=O)NN3CCCCC3)CC2)cc1,4.16
12,CC(C)C(=O)Nc1cccc(NC(=O)c2cccc([N+](=O)[O-])c2)c1,-30.9
13,O=C(O)C1C2C=CC(C3CC23)C1C(=O)O (stereo not shown),10.6
14,O=C(CSc1ccccn1)Nc1ccc2c(c1)oc1ccccc12,12.8
15,CN(C)S(=O)(=O)c1cccc(NC(=O)c2cc3ccccc3o2)c1,-13.7
16,COc1ccc(CNc2nc(SCC(=O)NCc3ccco3)nc3ccccc23)cc1,-68.9
17,CC(C)NC(=O)C(Cc1ccccc1)N1C(=O)c2ccccc2C1=O (stereo not shown),-4.63
18,O=C(O)C(=O)O.OC1CCCN(CC(O)COC(c2ccc(F)cc2)c2ccc(F)cc2)C1 (stereo not shown),-57.6
19,CN(Cc1nc(-c2ccncc2)no1)S(=O)(=O)c1ccccc1,3.91
20,Cc1ccc(NC(=O)CCCn2nc(C)c3c(C)n(-c4ccccc4)nc3c2=O)cc1C,24.6
21,O=C(O)C1C2CCC(O2)C1C(=O)Nc1ccc(F)c(F)c1 (stereo not shown),26.5
22,CCN(c1ccccc1)S(=O)(=O)c1ccc(C(=O)Oc2ccc(C(C)=O)cc2)cc1,8.41

row,SMILES,"hERG current change (%, negative = inhibition) at 10uM [%]"
1,CCN(CC)CCCN1C(=O)C(=O)/C(=C(/O)c2ccc3c(c2)OCCO3)C1c1ccco1 (stereo not shown),-6.06
2,O=c1c2ccccc2nc(-c2ccc(Cl)cc2)n1C1CCS(=O)(=O)C1 (stereo not shown),-2.23
3,CCCC[N+]12C3C[C@H](C4[C@H](O)[C@]5(C[C@@H]41)c1ccccc1N(C)[C@@H]35)[C@H](CC)[C@H]2O.[I-] (stereo partly shown),-56.4
4,O=C(CN1CCN(S(=O)(=O)c2ccc(Br)cc2)CC1)N/N=C/c1cccs1,-58.4
5,O=C1CCCC2=C1C(c1ccccc1)C1C(=O)c3ccccc3C1=N2 (stereo not shown),6.16
6,CCN(CC)CCNC(=O)c1cc([N+](=O)[O-])c(N(C)C)cc1OC.Cl,-12
7,CCOC(=O)c1cc2occc2n1CCCN1C(=O)c2ccccc2C1=O,-23.5
8,CCOC(=O)c1cc2occc2n1CC(=O)N1CCOCC1,6.95
9,Br.NC1(N)OC(CN2C(=O)c3ccccc3C2=O)CS1 (stereo not shown),-5.75
10,COc1ccccc1N1CCN(/N=C/c2ccc(C(=O)O)cc2)CC1,16.3
11,CC(C)C(O)(C#CCN1CCCCC1)C(C)C,-1.16
12,CC1CCCCC1NC(=O)CN1CCC(NC(=O)c2ccc([N+](=O)[O-])cc2)CC1 (stereo not shown),2.55
13,CC(C)C(NC(=O)OCc1ccccc1)C(=O)OCC(=O)N1CCCCC1 (stereo not shown),-7.36
14,CS(=O)(=O)N(CC(=O)N1CCN(Cc2ccccc2)CC1)c1cccc(F)c1,-36.3
15,COc1ccc(NC(=S)N2CCN(Cc3ccccc3)CC2)cc1,0.401
16,O=[N+]([O-])c1ccc(N2CCCCC2)cn1,8.92
17,COc1ccc2ncc(S(=O)(=O)c3ccccc3)c(N3CCC4(CC3)OCCO4)c2c1,-63.3
18,CC(C)CC(=O)Nc1ccc(Cc2ccncc2)cc1,10.1
19,COc1ccc(OC)c(N/C(N)=N/c2nc(C)cc(C)n2)c1,-50.1
20,Cl.O=C(c1ccc(F)cc1)C(CCCCCC(CN1CCOCC1)C(=O)c1ccc(F)cc1)CN1CCOCC1 (stereo not shown),-86.8
21,O=C(Nc1ccccc1)c1ccccc1N=Cc1ccccc1O,2.2
22,COc1ccc(NC(=O)CSc2ccc3nnc(-c4ccccn4)n3n2)cc1OC,-18.1

row,SMILES,"hERG current change (%, negative = inhibition) at 10uM [%]"
1,COc1cc(Cl)c(CC(=O)c2c[nH]c3ccccc23)cc1OC,15.9
2,CCOc1ccc(/C=C2/SC(=S)N(n3c(C)ccc3C)C2=O)cc1,8.78
3,CS(=O)(=O)c1ccc(Cl)c(NC(=O)c2cccc(-n3cnnn3)c2)c1,-65.6
4,CC(=O)C[C@@H](O)CC(=O)[C@H]1OC(=O)CC/C=C\Cc2ccccc21,14.4
5,Cc1ccnc(NC(=O)CCCc2ccccc2)c1,13
6,COc1ccc(NC(=O)N2CCC(c3nc4ccccc4[nH]3)CC2)cc1,9.26
7,CCO[C@H]1OC(C(=O)N2CCOCC2)=C[C@@H](C2CC2)[C@@H]1CCCO,19.9
8,O=C(Nc1ccc(Cl)c([N+](=O)[O-])c1)c1cnccn1,-10.4
9,COc1ccc(C(=O)NCc2nnc(SCC(=O)Nc3cccc(F)c3)o2)cc1,-1.96
10,COc1ccc(/C=C(\NC(=O)c2ccc(C)cc2)C(=O)N2CCCCC2)cc1,-55.2
11,Cc1cc(C)nc(SCC(=O)NN)n1,21.1
12,CCn1ncc(Br)c1C(=O)Nc1cc(C(=O)OC)ccc1C(=O)OC,-3.95
13,O=C(c1cc(F)ccc1F)N1CCC(N2CCC(C(=O)N3CCCC3)CC2)CC1,6.92
14,COc1cc2c(c(OC)c1OC)-c1c(cc3c(c1O)OCO3)C[C@@H](C)[C@@H](C)C2,0.26
15,COc1ccc(/C=N/NC(=O)Cc2csc(Nc3cccc(C(F)(F)F)c3)n2)cc1C,10.7
16,CCOc1ccc(NC(=O)CCN2CCN(c3ccccc3F)CC2)cc1,-20.2
17,NC(=S)N/N=C\c1c(OCc2ccccc2Cl)ccc2ccccc12,-2.61
18,CC(C)OCC1CC(CC(=O)Nc2ccc([N+](=O)[O-])cc2)C(=O)O1 (stereo not shown),-34.1
19,CCOc1ccc(CNC(=O)C(C)n2nc(C)c3c(C)n(-c4ccccc4)nc3c2=O)cc1 (stereo not shown),-16.1
20,COc1ccc(NC(=O)CN2CCCC2)cc1,15.7
21,O=C1CCN(C(=O)Nc2cccc(Cl)c2)N1,14.1
22,CCOc1ccc(-n2c(Cc3ccccc3)nnc2SCc2c(C)noc2C)cc1,-74.1

row,SMILES,"hERG current change (%, negative = inhibition) at 10uM [%]"
1,COc1ccc(N2C(=O)NC(=O)/C(=C/c3cccc(OC(=O)c4cccs4)c3)C2=O)cc1Cl,-2.57
2,COc1ccc(S(=O)(=O)Nc2ccc3c(c2)n(C)c(=O)n3C)cc1C,2.39
3,CCC(c1nnnn1C1CCCCC1)N1CCN(C2CCCC2)CC1.Cl (stereo not shown),-3.77
4,COc1ccc(C2Nc3ccccc3C(=O)N2NS(=O)(=O)c2ccc(C)cc2)c(OC)c1 (stereo not shown),3.22
5,COCCn1c(N)c(N(Cc2ccccc2)C(=O)c2ccc(-c3ccc(Cl)cc3)o2)c(=O)[nH]c1=O,-45.5
6,CCc1sc(-c2c(C#N)c(N)nc3c2CCCCCC3)cc1[N+](=O)[O-],14
7,O=C(NCc1cccc(Cl)c1)c1ccc2c(c1)SC1=NS(=O)(=O)CCN12,-5.52
8,CCOC(=O)c1c(C)[nH]c(C(=O)OCc2ccc(F)cc2)c1C,-0.855
9,CCOC(=O)c1c(-c2ccc(OC)cc2)oc2cc(Br)c(O)cc12,10.4
10,COc1ccc(NC(=O)CN(C)C(=O)c2ccc(N3CCCCC3)c([N+](=O)[O-])c2)cc1,-76.8
11,CN(C)C(N)=NCCC[C@H](N)C(=O)O.Cl,9.67
12,Cc1sc2ncnc(NCC3COc4ccccc4O3)c2c1C (stereo not shown),-13.6
13,Cc1cc(C(=O)CSc2cccc[n+]2[O-])c(C)n1-c1ccc(Br)cc1,-68.6
14,CN1CCC(=O)N(CCSc2ccc(Br)cc2)CC1,-25.5
15,CC(Oc1ccc(Br)cc1)C(=O)Nc1nc(-c2ccccn2)cs1 (stereo not shown),-5.7
16,Cc1ccc(CN2CCC(C(=O)Nc3cccc(-c4cccc(F)c4)c3)CC2)o1,-69.1
17,O=C1C(C2=NC(C(=O)O)C3C(=O)N(c4ccc(Cl)cc4)C(=O)C23)=C(O)c2ccccc21 (stereo not shown),2.54
18,O=C(O)C1C(=O)NCC1c1ccccc1 (stereo not shown),10.6
19,CN(C)C(=O)NC(Nc1cccc([N+](=O)[O-])c1)C(Cl)(Cl)Cl (stereo not shown),-27.1
20,COC(=O)CCC(=O)N(C)CC1CCCN(CCc2cccc(C(F)(F)F)c2)C1 (stereo not shown),-61.9
21,Cl.Clc1ccc(COc2cccc(CNCc3ccncc3)c2)cc1,-59.8
22,CCOc1ccc(NC(=O)[C@@H]2CCCN2C(=O)c2cccs2)cc1S(=O)(=O)N1CCOCC1,6.27

# Source: publication PMC4336329 (PLoS ONE, 2015)
